High-throughput results: PubChem, several laboratories
Only some compounds are listed: those with a hit (about 4.3% of all), similar ones and a draw of the others.
NR3A LBD binder – binders of NR3A ligand-binding domain, primary screen, biophysical, differential scanning fluorimetry, uHTS; Tm shift relative to glycine control, % at 25 µM; NR3A LBD differential scanning fluorimetry, Tm shift; 0% = protein alone, 100% = glycine-bound protein; Glutamate receptor ionotropic, NMDA 3A (GRIN3A) ligand-binding domain; actives 2.5% (n = 340,000);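 active = melting temperature shift of at least 10% of the positive control shift, at one fixed dose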
UBC13 inh – UBC13 polyubiquitin chain formation inhibitors, primary screen, biochemical, TR-FRET, uHTS | AID 485273, 2010 | actives 0.47% (n = 330,000) | inhibition, % at 20 µM | Ubiquitin-conjugating enzyme E2 N (Homo sapiens), P61088; in the data active = inhibition above about 45%, passing the limit was not always enough; inconclusive = no clear call, values can overlap the other calls
Target sequence (P61088 whole entry, looked up): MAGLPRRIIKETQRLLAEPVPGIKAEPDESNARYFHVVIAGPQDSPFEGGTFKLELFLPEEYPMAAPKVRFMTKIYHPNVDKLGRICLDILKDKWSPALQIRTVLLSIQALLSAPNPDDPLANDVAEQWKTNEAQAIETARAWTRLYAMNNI
Yeast superoxide – reduction of superoxide in aged yeast, primary screen, HTS; superoxide response (% of plate mean), % at 10 µM; actives 0.18% (n = 330,000); AID 2690, 2010; S. cerevisiae aged cells, superoxide DHE fluorescence; hits give low values;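 active = superoxide response under a set limit, about three screen SD below normal, cut at about 65% in these data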;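 note: yeast aged for seven days with compound at 30 °C before DHE staining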
NALP1 inh – NALP1 inflammasome inhibitors in reconstituted yeast, colorimetric, S. cerevisiae, triplicate retest. inhibition, % at 10 µM. actives 0.61% (n = 280,000). S. cerevisiae NALP1/ASC/caspase-1 growth, X-gal OD620, 72 h; in the data active = inhibition mostly above about 24%, no sharp cut-off; inactive = mostly below about 32%
dFosB act – activators of delta FosB homodimer, primary screen, biochemical, fluorescence polarization, TAMRA-CDK5 oligo, single point | AID 493131, 2011 | actives 0.99% (n = 340,000) | activation, % at 25 µM | purified delta FosB; percent of positive-control signal above neutral wells | Protein FosB (Mus musculus), P13346;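 active = mean activation above about 17%, with every replicate also reaching it, limit read from the data, passing the limit was not always enough; inconclusive = only one of the two conditions met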
Target sequence (P13346 whole entry, looked up): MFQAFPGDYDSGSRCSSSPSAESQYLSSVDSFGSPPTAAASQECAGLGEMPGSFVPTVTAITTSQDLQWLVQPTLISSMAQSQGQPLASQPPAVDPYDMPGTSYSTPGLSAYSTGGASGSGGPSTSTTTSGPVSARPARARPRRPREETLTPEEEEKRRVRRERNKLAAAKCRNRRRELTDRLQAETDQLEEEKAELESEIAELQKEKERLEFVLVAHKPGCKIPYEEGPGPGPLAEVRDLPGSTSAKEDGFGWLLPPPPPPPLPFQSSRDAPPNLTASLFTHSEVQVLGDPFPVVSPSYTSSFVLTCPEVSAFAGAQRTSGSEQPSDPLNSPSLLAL
A number is an active result; n = inactive; u = inconclusive; x = no result given.

SMILES	NR3A LBD binder	UBC13 inh	Yeast superoxide	NALP1 inh	dFosB act
COc1cc(C(=O)N2C[C@@H]3CCC[C@H]2C3)ccc1OC1CCN(C(C)=O)CC1	n	n	n	n	n
CC(C)[C@@H](CO)N(C)S(=O)(=O)c1ccccc1Br	11	x	n	x	n
Cc1[nH]c2ccccc2c1/C=N/Nc1nc(Nc2ccccc2)nc(N2CCOCC2)n1	n	n	n	n	23.5
CC(=O)Nc1ccc(NC(=O)Nc2cccc(Cl)c2)cc1	34	n	n	n	n
COc1ccc(NC(=O)CN(C)C(=O)CN2C(=O)NC3(CCCCC3)C2=O)cc1	n	n	n	x	n
COc1cccc(NC(=O)CC2Oc3ccccc3NC2=O)c1 (stereo not given)	n	n	n	n	n
Cc1nn(-c2ccccc2)cc1/C=N/NC(=O)c1cccs1	20	n	n	x	n
CCCC(=O)NC(NC(=S)Nc1ccc(S(N)(=O)=O)cc1)C(Cl)(Cl)Cl (stereo not given)	n	n	n	n	n
O=c1c(Cl)c(O)ccn1C1OC(CO)C(O)C1O (stereo not given)	n	x	x	x	n
CCN(CC)c1ccc(C(=C2C=CC(=[N+](CC)CC)C=C2)c2ccccc2)cc1	n	x	x	x	n
Cc1ccc(/C=C/C(=O)N2CCN(S(=O)(=O)/C=C/c3ccccc3)CC2)o1	n	n	n	x	n
O=C(Cc1cccc2ccccc12)NN1C(=O)CSC1=S	n	n	n	n	n
Cc1ccc(-c2c(C(=O)Nc3ccccc3C)c(C)[nH]c(=S)c2C#N)o1	n	n	n	n	n
CC(C)(C)OC(=O)CC12CCCCC1NC(=O)O2 (stereo not given)	n	n	n	n	n
Cc1cc(NC(=O)Nc2cccc(Cl)c2)n(-c2ccccc2)n1	n	n	n	n	n
CCOC(=O)/C(C#N)=C1/C=C(C)NC(c2ccccc2O)=N1	14	n	n	n	n
COc1ccc(NC(=O)CSc2nc(C)cs2)c([N+](=O)[O-])c1	n	n	n	x	n
CN(CCNC(=O)c1c[nH]c2c1ccc1ccccc12)CCNC(=O)c1c[nH]c2c1ccc1ccccc12	n	x	x	x	44
CNC(=S)n1cnc(N)n1	12	n	n	n	n
CCc1ccc(-c2cc(C)no2)cc1S(=O)(=O)Nc1cc(C)on1	31.3	n	n	n	n
c1ccc(C[C@H]2CN=C(Nc3ccccc3)N2CC2CCCCCC2)cc1	n	n	n	x	n
COc1ccc(-c2csc(NC(=O)CN3C(=O)C4CCCCC4C3=O)n2)cc1OC (stereo not given)	12	n	n	n	n
CC(=O)CCn1cc([N+](=O)[O-])nc1C	n	n	n	n	n
CCN(CC)CCCN(C(=O)c1ccc(F)cc1)c1nc(-c2ccc(OC)cc2)cs1	n	n	n	n	n
Cc1ccc(C(=O)/C=C/c2c[nH]c3ccccc23)cc1	28.3	n	n	n	n
SMILES	NR3A LBD binder	UBC13 inh	Yeast superoxide	NALP1 inh	dFosB act
O=C(O)COCC(=O)N1CCCN(c2nccc(C(F)(F)F)n2)CC1	n	n	n	n	n
NNC(=O)CCC(=O)Nc1ccccc1	n	n	n	n	n
Cc1cccc(N(Cc2ccccc2)C(=O)c2ccc(CS(C)(=O)=O)cc2)c1	14	n	n	n	n
CC1=Nc2ccccc2/C1=C\c1nc(-c2ccc(F)cc2)oc1O	30	n	n	n	n
C(=C\c1nccc2c1[nH]c1ccccc12)/c1ccccc1	16	n	n	n	42
O=S(=O)(Nc1ccc(NS(=O)(=O)c2ccccc2)c(Cl)c1)c1ccccc1	n	x	x	x	n
Cc1[nH]c2ccccc2c1/C=C(\C#N)C(=O)NCc1ccccc1	n	n	n	n	n
CN(C(=O)c1ccc2c(c1)OCO2)C1(C)CCS(=O)(=O)C1 (stereo not given)	x	n	n	x	n
CC(=O)c1cccc(NC(=O)CSC(=O)c2ccccc2)c1	n	n	n	n	n
COc1ccc2cc(CCNC(=O)c3cc4ccccc4o3)c(=O)[nH]c2c1	21	n	n	n	n
COc1cc(C(=O)N2C[C@H]3CC[C@H]2C3)ccc1OC1CCN(C(C)=O)CC1	13	n	n	n	n
N#Cc1c(-c2ccccc2)cc(-c2ccc(O)cc2)nc1N	14.8	n	n	n	n
COc1ccc(CCN(C)S(=O)(=O)c2ccc(Cl)nc2)cc1OC	n	n	n	n	n
O=C(CN1CCSC1=NCc1ccccc1)c1ccc(Cl)c(Cl)c1	n	n	n	46	n
Cc1nnc(NC(=O)c2ccc(F)c(S(=O)(=O)N3CCCCC3)c2)s1	15.9	n	n	n	n
Cc1c(CC(=O)N[C@@H](C)C(=O)O)c(=O)oc2cc3oc4c(c3cc12)CCCC4	n	n	n	n	n
Cc1ccc(N=Nc2ccc(O)cc2)c(Br)c1	13	n	n	n	n
COc1ccc(CS(=O)(=O)c2ncn[nH]2)cc1	n	n	n	n	n
O=C(COC(=O)c1cc(=O)[nH]c2ccccc12)Nc1nccs1	n	n	n	n	u
COc1ccc(-c2cc3nc4c(c(=O)n3[nH]2)CCC4)cc1	n	n	n	n	n
CCC(C)(C)n1nnnc1CN1CCN(C(c2ccccc2)c2ccccc2)CC1	n	n	n	n	n
O=C(Cn1nnc(-c2ccccc2Cl)n1)NCc1ccc2c(c1)OCO2	n	n	n	n	n
C=CCC[C@H](Cc1ccc(F)cc1)C(=O)OC[C@@H](NC(=O)[C@H](CC=C)CC(=O)NCCO)c1ccccc1	n	n	n	x	n
CC[C@@H](C(=O)n1nc(C)cc1C)[C@H](NS(=O)(=O)c1ccc(C)cc1)c1ccccc1	12.5	n	n	n	n
CCOc1ccccc1C(=O)N[C@H](C(=O)OCc1cc(=O)oc2cc(C)ccc12)C(C)C	15	n	n	n	n
SMILES	NR3A LBD binder	UBC13 inh	Yeast superoxide	NALP1 inh	dFosB act
O=C(COC(=O)c1ccco1)Nc1nc2c(F)c(F)c(F)cc2s1	n	n	n	n	n
O=C(Nc1cccc(-c2csc(Nc3ccc(Cl)cc3)n2)c1)c1cccc(C(F)(F)F)c1	26	n	n	x	n
Cc1ccc(NC(=O)C2CCCN2C(=O)NC2CCCCC2)cc1 (stereo not given)	n	n	n	25	n
CCN(CC)c1ccc(/C=N/Nc2nc3ccccc3[nH]2)c(O)c1	n	n	n	n	32
Cc1cccc(N(C)S(=O)(=O)c2c(C)[nH]c(C)c2C(=O)N2CCCC2)c1	n	n	n	n	n
COC(=O)C[C@H]1c2ccc(C(F)(F)F)cc2S(=O)(=O)N1Cc1ccccc1	12.9	n	n	x	n
